Results as given in PubChem BioAssay (Tox21).
Several values for one entry are separate records, joined by “and”; a condition that tells them apart may be missing. Equal values may be shown once. Records with an inconclusive call do not appear. More than one record can exist for a structure, and the calls need not agree. Activity calls are given as the source filed them. Unless noted, the call rests on the fitted dose curve; in most records, active means well fitted curve in the direction sought with a large enough effect in the repeat runs; inconclusive means weak or mixed curves; inactive means no such curve, though single readings can be large; an effect the other way counts as inactive or inconclusive.

Tests used:
[1] = qHTS assay to identify small molecule agonists of the hypoxia (HIF-1) signaling pathway - cell viability counter screen (AID 1224844; calls by dose curve; further: nearly all actives have a fitted effect of over 50% in size; further: potency means the concentration at half of the fitted maximal effect)
Summary of the method: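 Luminescent ATP content (CellTiter-Glo, 30 min, room temperature) served as the viability measure in HRE-bla ME-180 cells exposed to compounds for 17 hrs in low-serum medium (0.5% dialyzed FBS).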

[2] = qHTS assay to identify small molecule agonists of the hypoxia (HIF-1) signaling pathway (AID 1224846; active means well fitted activation curve with a large enough effect in the signal ratio in the repeat runs, not every such curve was filed as active; the % refers to the signal ratio)
Summary of the method: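 Measured by blue/green FRET after loading CCF4-AM: beta-lactamase expressed from a hypoxia response element in ME-180 cells. Test agents were delivered in DMSO and left 17 hrs; cells had been plated 5 hrs earlier in low-serum (0.5% dialyzed FBS) medium.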

[3] = qHTS assay to identify small molecule agonists of H2AX - cell viability counter screen (AID 1224847; calls by dose curve; further: nearly all actives have a fitted effect of over 30% in size; further: potency means the concentration at half of the fitted maximal effect)
Summary of the method: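 Compounds tested at 15 concentrations were incubated 3 hr at 37C with wild-type CHO-K1 cells; cellular ATP-based luminescence (CellTiter-Glo) indicated viability.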

[4] = qHTS RealTime-Glo MT Cell Viability Assay in HepG2 cells - 24 hour (AID 1224867); further: nearly all actives have a fitted effect of over 50% in size; further: potency means the concentration at half of the fitted maximal effect
Summary of the method: (§1)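 Compound treatment began 5 h after plating HepG2 cells (600/well) with NanoLuc luciferase and prosubstrate. Plates stayed at 37 C for 40 h; luminescence was captured at six time points, 0 h through 40 h.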

[5] = qHTS RealTime-Glo MT Cell Viability Assay in HEK293 cells - 32 hour (AID 1224868); further: nearly all actives have a fitted effect of over 50% in size; further: potency means the concentration at half of the fitted maximal effect
Summary of the method: (§2)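 Quantitative high-throughput screen of the Tox21 10K library in HEK293: cells and RealTime-Glo reagents plated together, compound added at 5 h, luminescence monitored through 40 h at 37 C.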

[6] = qHTS RealTime-Glo MT Cell Viability Assay in HepG2 cells - 40 hour (AID 1224870); further: nearly all actives have a fitted effect of over 50% in size; further: potency means the concentration at half of the fitted maximal effect
Summary of the method: (§3)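 HepG2 cells mixed with RealTime-Glo MT reagents (NanoLuc plus cell-permeant prosubstrate) were seeded at 600 cells/well, incubated 5 h at 37 C/5% CO2, then pinned with compounds in DMSO; nonlytic luminescence tracked viability during 40 h treatment.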

[7] = A CellTox Green Cytotoxicity Assay to monitor cytotoxicity in HEK293 cells - 40 hour (AID 1224871); further: nearly all actives have a fitted effect of over 45% in size; further: potency means the concentration at half of the fitted maximal effect
Summary of the method: (§4)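 Each value comes from one timepoint of a single continuous run in which HEK293 cells with CellTox Green were exposed to compound for up to 40 h at 37 C, dye fluorescence rising with cell death.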

[8] = qHTS RealTime-Glo MT Cell Viability Assay in HEK293 cells - 16 hour (AID 1224872); further: nearly all actives have a fitted effect of over 50% in size; further: potency means the concentration at half of the fitted maximal effect
Summary of the method: as §2

[9] = qHTS RealTime-Glo MT Cell Viability Assay in HepG2 cells - 8 hour (AID 1224873); further: nearly all actives have a fitted effect of over 55% in size; further: potency means the concentration at half of the fitted maximal effect
Summary of the method: as §3

[10] = qHTS RealTime-Glo MT Cell Viability Assay in HEK293 cells - 40 hour (AID 1224874); conditions: RealTime-Glo luminescence; max response: stronger effect = lower value; further: nearly all actives have a fitted effect of over 50% in size; further: potency means the concentration at half of the fitted maximal effect
Summary of the method: (§5)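 qHTS format; HEK293 cells with NanoLuc/prosubstrate reagent, 37 C/5% CO2 for 5 h pre-dosing; compounds 23 nL in DMSO; luminescence at each time point reflects viable cells.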

[11] = A CellTox Green Cytotoxicity Assay to monitor cytotoxicity in HEK293 cells - 24 hour (AID 1224875); further: nearly all actives have a fitted effect of over 45% in size
Summary of the method: as §4

[12] = A CellTox Green Cytotoxicity Assay to monitor cytotoxicity in HepG2 cells - 16 hour (AID 1224876); further: nearly all actives have a fitted effect of over 45% in size; further: potency means the concentration at half of the fitted maximal effect
Summary of the method: (§6)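 Continuous culture of HepG2 cells with a membrane-impermeant DNA dye; rising fluorescence marks dead cells. Compound exposure lasted up to 40 h at 37 C, with reads every 8 h from 0 h.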

[13] = qHTS RealTime-Glo MT Cell Viability Assay in HepG2 cells - 32 hour (AID 1224877); further: nearly all actives have a fitted effect of over 55% in size; further: potency means the concentration at half of the fitted maximal effect
Summary of the method: as §1

[14] = A CellTox Green Cytotoxicity Assay to monitor cytotoxicity in HepG2 cells - 24 hour (AID 1224878); further: nearly all actives have a fitted effect of over 45% in size; further: potency means the concentration at half of the fitted maximal effect
Summary of the method: as §6

[15] = A CellTox Green Cytotoxicity Assay to monitor cytotoxicity in HepG2 cells - 40 hour (AID 1224879); further: nearly all actives have a fitted effect of over 40% in size; further: potency means the concentration at half of the fitted maximal effect
Summary of the method: as §6

[16] = qHTS RealTime-Glo MT Cell Viability Assay in HEK293 cells - 0 hour (AID 1224880)
Summary of the method: as §5

[17] = qHTS assay to identify small molecule agonists of H2AX (AID 1224845; active means well fitted activation curve with a large enough effect in the signal ratio in the repeat runs, not every such curve was filed as active; the % refers to the signal ratio; further: potency means the concentration at half of the fitted maximal effect)
Summary of the method: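 Wild-type CHO-K1 cells plated overnight, then exposed 3 hr at 37C to compounds at 15 concentrations (0.76% DMSO). Lysed, then HTRF anti-pH2AX(S139)-cryptate/anti-H2AX-d2 detection after 24 hr at room temperature; emissions 665 and 620 nm.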

[18] = qHTS assay to identify small molecule antagonists of the estrogen related receptor (ERR) signaling pathway from Tox21 library (AID 1224848); further: nearly all actives have a fitted effect of over 50% in size; further: potency means the concentration at half of the fitted maximal effect
Summary of the method: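 Cells: ERR line, 2,000/well; 6 h preincubation 37 C/5% CO2. Cpd in DMSO via pin tool; 18 h, 37 C. ONE-Glo, 30 min RT, luminescence.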

[19] = qHTS assay to identify small molecule agonists of the estrogen related receptor (ERR) signaling pathway from Tox21 library (AID 1224849; calls by dose curve; further: nearly all actives have a fitted effect of over 15% in size); conditions: ERR reporter cell line, ONE-Glo luciferase, 18 h
Summary of the method: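 We plated ERR reporter cells, waited 6 h, added compounds in DMSO by pin tool and incubated them 18 h at 37 C. ONE-Glo was then added and luminescence read after 30 min.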

[20] = A CellTox Green Cytotoxicity Assay to monitor cytotoxicity in HEK293 cells - 0 hour (AID 1224869); further: nearly all actives have a fitted effect of over 50% in size
Summary of the method: as §4
On the % scale 0 is the no-effect control and ±100 the full control effect.

C=CCSSCC=C
inactive: Potency [1] | outcome [2] | Potency [3] | Potency [4] | Potency [5] | Potency [6] | Potency [7] | Potency [8] | Potency [9] | max response [10] 1.18% | Potency [11] | Potency [12] | Potency [13] | Potency [14] | Potency [15] | outcome [16]

C[C@]12C=CC3=C4CCC(=O)C=C4CC[C@H]3[C@@H]1CC[C@@H]2O
active: Potency [3] 89.2 µM and 75.9 µM
inactive: Potency [1] | outcome [2] | Potency [5] | Potency [6] | Potency [7] | Potency [8] | Potency [9] | max response [10] -25.8% | Potency [11] | Potency [12] | Potency [13] | Potency [14] | Potency [15] | outcome [16]

O=C(O)C(O)C(O)C(=O)O (configuration not stated)
inactive: Potency [1] | Potency [17] | Potency [3] | Potency [4] | Potency [5] | Potency [6] | Potency [7] | Potency [8] | Potency [9] | max response [10] -0.119% | Potency [11] | Potency [12] | Potency [13] | Potency [14] | Potency [15] | outcome [16]

CC(C)(C#N)C(C)(C)C#N
inactive: Potency [17] | outcome [2] | Potency [3] | Potency [18] | activity change, positive = activation ([19]; at 92.4 µM (top of the series)) -14.1% | Potency [4] | Potency [5] | Potency [20] | Potency [6] | Potency [7] | Potency [8] | Potency [9] | max response [10] 1.19% | Potency [11] | Potency [12] | Potency [14] | Potency [15] | outcome [16]

O=C1CC[C@@]2(O)[C@H]3Cc4ccc(O)c5c4[C@@]2(CCN3CC2CC2)[C@H]1O5
inactive: Potency [1] | Potency [17] | Potency [3] | Potency [4] | Potency [5] | Potency [6] | Potency [7] | Potency [8] | Potency [9] | max response [10] 3.94% | Potency [11] | Potency [12] | Potency [13] | Potency [14] | Potency [15] | outcome [16]

O=[N+]([O-])/C=C/c1ccccc1
active: Potency [1] 24.9 µM and 54.9 µM | Potency [17] 20.1 µM | Potency [18] 22 µM | Potency [4] 44.4 µM and 19.5 µM | Potency [5] 7.03 µM and 13.8 µM | Potency [6] 19.8 µM and 13.8 µM | Potency [8] 4.98 µM and 12.3 µM | Potency [9] 49.8 µM | Potency [10] 6.27 µM and 15.5 µM | Potency [12] 55.8 µM | Potency [13] 22.2 µM and 17.4 µM | Potency [14] 22.2 µM | Potency [15] 12.5 µM
inactive: activity change, positive = activation ([19]; at 92.4 µM (top of the series)) -76.3% and -54.1% | Potency [20] | Potency [11] | outcome [16]

C[C@@H]1C[C@@H]([C@H](O)CC2CC(=O)NC(=O)C2)C(=O)[C@@H](C)C1
inactive and 19.5 µM (active): Potency [7]
active: Potency [1] 379 nM | Potency [18] 682 nM and 545 nM and 750 nM | Potency [5] 387 nM and 219 nM and 169 nM | Potency [10] 387 nM and 245 nM and 169 nM
inactive: outcome [2] | Potency [3] | activity change, positive = activation ([19]; at 42.5 µM (top of the series)) -64.4% | activity change, positive = activation ([19]; at 92.4 µM (top of the series)) -74.2% and -68.3% | Potency [4] | Potency [20] | Potency [6] | Potency [9] | Potency [11] | Potency [12] | Potency [13] | Potency [14] | Potency [15] | outcome [16]

CN1C[C@H](C(=O)N[C@]2(C)O[C@@]3(O)[C@@H]4CCCN4C(=O)[C@H](Cc4ccccc4)N3C2=O)C=C2c3cccc4[nH]cc(c34)C[C@H]21
active: Potency [1] 24.7 µM and 14.4 µM | Potency [9] 13.9 µM and 12.8 µM
27.7 µM (active) and inactive: Potency [5]
inactive: Potency [3] | Potency [20] | Potency [7] | Potency [8] | max response [10] -10.8% | Potency [11] | Potency [12] | Potency [14] | outcome [16]

CC[N+]1(C)CCCC(OC(=O)C(O)(c2ccccc2)c2ccccc2)C1 (configuration not stated)
inactive: Potency [1] | Potency [17] | Potency [3] | Potency [18] | activity change, positive = activation ([19]; at 42.5 µM (top of the series)) 6.13% | Potency [4] | Potency [5] | Potency [20] | Potency [6] | Potency [7] | Potency [9] | max response [10] 1.3% | Potency [11] | Potency [12] | Potency [13] | Potency [14] | outcome [16]

CCCCOC(=O)CCC(=O)OCCCC
inactive: Potency [17] | outcome [2] | Potency [3] | Potency [18] | activity change, positive = activation ([19]; at 92.4 µM (top of the series)) 0.0296% | Potency [4] | Potency [5] | Potency [20] | Potency [6] | Potency [7] | Potency [8] | Potency [9] | max response [10] 3.34% | Potency [11] | Potency [12] | Potency [13] | outcome [16]

CC(C)c1ccc(NC(=O)N(C)C)cc1
inactive: Potency [1] | Potency [17] | outcome [2] | Potency [18] | Potency [4] | Potency [5] | Potency [20] | Potency [6] | Potency [7] | Potency [9] | max response [10] 3.89% | Potency [11] | Potency [12] | Potency [13] | Potency [14] | Potency [15] | outcome [16]
active: activity change, positive = activation ([19]; at 92.4 µM (top of the series)) 33.4%

COc1ccccc1N1CCNCC1
inactive: Potency [1] | Potency [17] | Potency [3] | Potency [4] | Potency [5] | Potency [20] | Potency [6] | Potency [7] | Potency [8] | Potency [9] | max response [10] -1.42% | Potency [11] | Potency [12] | Potency [13] | Potency [14] | outcome [16]
